PubChem BioAssay (NCI)
Compounds without any hit were thinned out: in the full panel of roughly 83,000, 20% have a hit.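 Method: cells in 96-well plates; compound added at one concentration; 48 h incubation; percent growth measured; values under 10 scored active.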 Calls of active or inactive are those of the source.

Tests used:
Assay in all cases: NCI-60 one-dose screen, 48 h (100 = growth as untreated, 0 = no growth, -100 = all killed)
Settings in all cases: 10 µM unless noted
DU-145 prostate = tested on: DU-145 prostate
K-562 leukemia = tested on: K-562 leukemia
MALME-3M melanoma = tested on: MALME-3M melanoma
MDA-MB-231 breast = tested on: MDA-MB-231 breast
RXF 393 renal = tested on: RXF 393 renal
SF-268 CNS = tested on: SF-268 CNS
SF-295 CNS = tested on: SF-295 CNS
SF-539 CNS = tested on: SF-539 CNS
UACC-257 melanoma = tested on: UACC-257 melanoma
M14 melanoma = tested on: M14 melanoma
HCT-15 colon = tested on: HCT-15 colon
SNB-75 CNS = tested on: SNB-75 CNS
SNB-19 CNS = tested on: SNB-19 CNS
U251 CNS = tested on: U251 CNS
PC-3 prostate = tested on: PC-3 prostate
SK-MEL-5 melanoma = tested on: SK-MEL-5 melanoma
UACC-62 melanoma = tested on: UACC-62 melanoma
LOX IMVI melanoma = tested on: LOX IMVI melanoma
SK-MEL-28 melanoma = tested on: SK-MEL-28 melanoma
HT29 colon = tested on: HT29 colon

Measured: growth

Cc1c(NC(=O)c2sc3nc4c(cc3c2N)CN(Cc2ccccc2)CC4)cccc1C(F)(F)F
active: K-562 leukemia 8.08%
inactive: DU-145 prostate 54.9% | MALME-3M melanoma 63.8% | MDA-MB-231 breast 73.8% | RXF 393 renal 67.2% | SF-268 CNS 65.6% | SF-295 CNS 41.5% | SF-539 CNS 65% | UACC-257 melanoma 52.2% | M14 melanoma 31.2% | HCT-15 colon 29.3% | SNB-75 CNS 45.8% | SNB-19 CNS 50.5% | U251 CNS 38.2% | PC-3 prostate 56% | SK-MEL-5 melanoma 41.9% | UACC-62 melanoma 37.2% | LOX IMVI melanoma 42.3% | SK-MEL-28 melanoma 74%

CCCCC(=O)Nc1nc2ccc(SCCC)cc2s1
inactive: DU-145 prostate 67.4% | K-562 leukemia 16.5% | MALME-3M melanoma 50% | MDA-MB-231 breast 51.9% | RXF 393 renal 45.9% | SF-268 CNS 61.6% | SF-295 CNS 45.1% | SF-539 CNS 50.5% | UACC-257 melanoma 66.8% | M14 melanoma 37.3% | HCT-15 colon 43.6% | HT29 colon 18% | SNB-19 CNS 64.4% | U251 CNS 39.9% | SK-MEL-5 melanoma 42.7% | UACC-62 melanoma 43.3% | LOX IMVI melanoma 43.2% | SK-MEL-28 melanoma 64.8%

COc1ccc(C(=O)NC(=O)Nc2ccc3c(c2)NC(=O)/C3=C\c2[nH]c(C)c(C(=O)O)c2C)c(F)c1
active: MALME-3M melanoma -8% | RXF 393 renal -21%
inactive: DU-145 prostate 28.2% | K-562 leukemia 62.6% | MDA-MB-231 breast 63.5% | SF-268 CNS 65.4% | SF-295 CNS 33.1% | SF-539 CNS 47.8% | UACC-257 melanoma 47.2% | M14 melanoma 17.6% | HCT-15 colon 47.8% | SNB-75 CNS 30.4% | SNB-19 CNS 79.3% | U251 CNS 32.1% | PC-3 prostate 40.2% | SK-MEL-5 melanoma 28.2% | LOX IMVI melanoma 52.4% | SK-MEL-28 melanoma 57.9%

COc1cc(NS(=O)(=O)c2ccc(N)cc2)ncn1
inactive: DU-145 prostate 118% | K-562 leukemia 92.9% | MALME-3M melanoma 97.4% | MDA-MB-231 breast 94.7% | RXF 393 renal 112% | SF-268 CNS 109% | SF-295 CNS 102% | SF-539 CNS 112% | UACC-257 melanoma 106% | M14 melanoma 107% | HCT-15 colon 108% | SNB-75 CNS 104% | U251 CNS 102% | PC-3 prostate 99.8% | SK-MEL-5 melanoma 103% | UACC-62 melanoma 99.1% | LOX IMVI melanoma 94.3% | SK-MEL-28 melanoma 121%

O=[N+]([O-])c1cccc(C2c3ccccc3Oc3ccccc32)c1
inactive: DU-145 prostate 101% | K-562 leukemia 65.7% | MALME-3M melanoma 101% | MDA-MB-231 breast 92% | RXF 393 renal 109% | SF-268 CNS 102% | SF-295 CNS 76.9% | SF-539 CNS 112% | UACC-257 melanoma 104% | M14 melanoma 110% | HCT-15 colon 71.1% | SNB-75 CNS 94.4% | SNB-19 CNS 97.1% | U251 CNS 94.7% | PC-3 prostate 84.2% | SK-MEL-5 melanoma 99.4% | UACC-62 melanoma 86.1% | LOX IMVI melanoma 85.8%

Cc1ccc2nc(-c3ccc(-n4on4-c4ccc(/C=C/c5ccc(-n6on6-c6ccc(-c7nc8ccc(C)cc8s7)cc6)cc5S(=O)(=O)O)c(S(=O)(=O)O)c4)cc3)sc2c1
inactive: DU-145 prostate 111% | K-562 leukemia 99.2% | MALME-3M melanoma 101% | MDA-MB-231 breast 133% | RXF 393 renal 110% | SF-268 CNS 99.8% | SF-295 CNS 110% | SF-539 CNS 98.7% | UACC-257 melanoma 110% | M14 melanoma 99.5% | HCT-15 colon 109% | HT29 colon 113% | U251 CNS 115% | PC-3 prostate 98% | SK-MEL-5 melanoma 107% | UACC-62 melanoma 105% | LOX IMVI melanoma 97% | SK-MEL-28 melanoma 107%

S=c1ssnc1-c1ccccn1
inactive: DU-145 prostate 41.6% | MALME-3M melanoma 52% | MDA-MB-231 breast 44.3% | SF-268 CNS 24.9% | SF-295 CNS 40.4% | SF-539 CNS 14.5% | UACC-257 melanoma 93.3% | M14 melanoma 24.5% | HCT-15 colon 14.1% | HT29 colon 33.6% | SNB-19 CNS 47.8% | U251 CNS 28.9% | PC-3 prostate 32.9% | SK-MEL-5 melanoma 16.7% | SK-MEL-28 melanoma 52.2%
active: K-562 leukemia -35.5% | RXF 393 renal -0.23% | LOX IMVI melanoma 6.73%

O=S(=O)(CCN1CCOCC1)Nc1cc(-c2ccc3ncnc(Nc4ccc(F)c(Cl)c4)c3c2)cnc1Cl
active: MALME-3M melanoma -23.1% | MDA-MB-231 breast -1.28% | RXF 393 renal -19% | SF-295 CNS 2.93% | SF-539 CNS -34.5% | UACC-257 melanoma -3.1% | SNB-19 CNS 5.93% | SK-MEL-5 melanoma -5.68% | UACC-62 melanoma -16.4% | LOX IMVI melanoma 4.23% | SK-MEL-28 melanoma 2.15%
inactive: DU-145 prostate 15.6% | K-562 leukemia 42.3% | SF-268 CNS 16.8% | M14 melanoma 14.5% | HCT-15 colon 16.2% | HT29 colon 14.6% | U251 CNS 13.5% | PC-3 prostate 13.4%

COc1cccc(-c2nc3sccn3c2-c2ccnc(NCCNC(=O)Nc3cccc(C(F)(F)F)c3)n2)c1
active: RXF 393 renal 6.3%
inactive: DU-145 prostate 79.8% | K-562 leukemia 39.9% | MALME-3M melanoma 85.1% | MDA-MB-231 breast 43.7% | SF-268 CNS 62.3% | SF-295 CNS 37.7% | SF-539 CNS 77.9% | UACC-257 melanoma 69.5% | M14 melanoma 39.2% | HCT-15 colon 45.9% | SNB-75 CNS 71.8% | SNB-19 CNS 74.8% | U251 CNS 58.1% | SK-MEL-5 melanoma 51.5% | UACC-62 melanoma 50.5% | LOX IMVI melanoma 44.3% | SK-MEL-28 melanoma 78.4%
